Test results taken from PubChem BioAssay (EPA / NIEHS).
Where “and” joins values, the source holds several entries; their conditions need not be identical. Identical values can stand only once. Records with an inconclusive call do not appear. Some compounds were tested as several samples or in several runs, with calls that do not always agree. Calls of active or inactive are those of the source. The calls were made as follows, unless noted: active = hit-call score of the fitted dose curve at least 0.9, where 1 is the maximum; inconclusive = response in the unintended direction; inactive = score below 0.9.

Experiments:
[1] = biological target: Retinoic acid receptor RXR-alpha (Homo sapiens) (UniProt P19793); assay: OT_NURR1_NURR1RXRa_0480: Odyssey Thera (OT) 8-hour HEK293T Protein Complementation Assay for Nurr1/retinoid X receptor (RXR) (AID 2283385)
Method in brief: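 HEK293T cells expressing Nurr1 and RXRα fused to reporter fragments were dosed with compound for 8 hours. Complex formation was read as fluorescence intensity and analysed as gain of signal against DMSO as baseline.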

[2] = biological target: Retinoic acid receptor RXR-alpha (Homo sapiens) (UniProt P19793); assay: OT_NURR1_NURR1RXRa_1440: Odyssey Thera (OT) 24-hour HEK293T Protein Complementation Assay for Nurr1/retinoid X receptor (RXR) (AID 2283386)
Method in brief: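 HEK293T cells were dosed with compound and read 24 h later by fluorescence intensity in a protein-fragment complementation format, where Nurr1–RXRα interaction reconstitutes a split reporter. Activity was fitted as gain of signal relative to DMSO baseline.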

[3] = biological target: Peroxisome proliferator-activated receptor gamma (Homo sapiens) (UniProt P37231); assay: OT_PPARg_PPARgSRC1_0480: Odyssey Thera (OT) 8-hour Protein-Complementation Assay for Peroxisome Proliferator-activated Receptor Gamma / SRC-1 Co-activator (AID 2283387);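 also: nuclear to cytoplasmic split Venus YFP fluorescence ratio reporting PPARg SRC-1 interaction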
Method in brief: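 Read-out: 488 nm N/C fluorescence ratio from complemented Venus YFP fragments, ≥350 cells per image, gain-of-signal fitted against DMSO baseline. Fusions of PPARg/SRC-1 with IFP1/IFP2 expressed transiently in HEK293T; compounds applied 8 h.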

[4] = biological target: Peroxisome proliferator-activated receptor gamma (Homo sapiens) (UniProt P37231); assay: OT_PPARg_PPARgSRC1_1440: Odyssey Thera (OT) 24-hour Protein-Complementation Assay for Peroxisome Proliferator-activated Receptor Gamma/ SRC-1 Co-activator (AID 2283388);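 also: nuclear to cytoplasmic ratio of reconstituted Venus YFP fluorescence in fixed imaged cells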
Method in brief: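 Protein-fragment complementation between PPARg and coactivator SRC-1 was measured by fluorescence imaging in transiently transfected HEK293T cells after 24 h treatment. Signal was quantified as N/C ratio in the 488 nm channel, with DMSO as negative control.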

[5] = biological target: Bile acid receptor (Homo sapiens) (UniProt Q96RI1); assay: OT_FXR_FXRSRC1_1440: Odyssey Thera (OT) 24-hour HEK293T Protein-Complementation Assay for Farnesoid X receptor/SRC-1 Co-activator (AID 2283384)
Method in brief: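 HEK293T cells were dosed with compound and read 24 h later by fluorescence intensity from protein-fragment complementation reporting FXR/SRC-1 co-activator interaction. Gain of signal was fitted relative to DMSO negative control as baseline.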

[6] = CEETOX_H295R_OHPREG: CeeTox H295R High-throughput Steroidogenesis Assay for OH-Pregnenolone (OHPREG) (AID 2283434; active = hit-call score of the fitted dose curve at least 0.9, where 1 is the maximum; inactive = score below 0.9); details: actives raise or lower the signal
Method in brief: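 Human adrenal H295R cells were prestimulated 48 h with 10 uM forskolin, then exposed 48 h to chemical in 0.1% DMSO. Medium 17alpha-hydroxypregnenolone was quantified by HPLC-MS/MS after MTBE extraction; bidirectional fitting versus DMSO baseline.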

[7] = CEETOX_H295R_OHPROG: CeeTox H295R High-throughput Steroidogenesis Assay for OH-Progesterone (OHPROG) (AID 2283435; active = hit-call score of the fitted dose curve at least 0.9, where 1 is the maximum; inactive = score below 0.9); details: actives raise or lower the signal
Method in brief: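 H295R human adrenal cells were prestimulated 48 h with 10 uM forskolin, then exposed 48 h to test chemical (0.1% DMSO final). 17alpha-hydroxyprogesterone in medium was measured by HPLC-MS/MS after MTBE extraction; bidirectional fitting vs DMSO.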

[8] = CEETOX_H295R_CORTISOL: CeeTox H295R High-throughput Steroidogenesis Assay for Cortisol (AID 2283438; active = hit-call score of the fitted dose curve at least 0.9, where 1 is the maximum; inactive = score below 0.9;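 also: cortisol secreted into medium quantified by LC-MS/MS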); details: actives raise or lower the signal
Method in brief: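 H295R human adrenal cells were prestimulated 48 h with 10 uM forskolin, then exposed 48 h to test chemical (0.1% DMSO final). Medium cortisol was quantified by HPLC-MS/MS after MTBE extraction; bidirectional fitting relative to DMSO baseline.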

[9] = CEETOX_H295R_DOC: CeeTox H295R High-throughput Steroidogenesis Assay for DOC (AID 2283439; active = hit-call score of the fitted dose curve at least 0.9, where 1 is the maximum; inactive = score below 0.9); details: actives raise or lower the signal
Method in brief: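 H295R adrenal cells prestimulated 48 h with 10 uM forskolin, then exposed 48 h to test chemical (0.1% DMSO final). Medium 11-deoxycorticosterone extracted with MTBE, quantified by HPLC-MS/MS; bidirectional fit versus DMSO baseline; MTT viability in same wells.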

[10] = CEETOX_H295R_ANDR: CeeTox H295R High-throughput Steroidogenesis Assay for Androstenedione (ANDR) (AID 2283436; active = hit-call score of the fitted dose curve at least 0.9, where 1 is the maximum; inactive = score below 0.9); details: actives raise or lower the signal
Method in brief: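 H295R human adrenal cells (passages ≤10) were exposed to test chemicals for 48 h; androstenedione in medium was MTBE-extracted and quantified by HPLC-MS/MS against a 7-point standard curve. Bidirectional fitting used DMSO as baseline.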

Measured: AC50

Sequence of Bile acid receptor (Homo sapiens) (Q96RI1 whole entry, looked up, the tested form may be a part): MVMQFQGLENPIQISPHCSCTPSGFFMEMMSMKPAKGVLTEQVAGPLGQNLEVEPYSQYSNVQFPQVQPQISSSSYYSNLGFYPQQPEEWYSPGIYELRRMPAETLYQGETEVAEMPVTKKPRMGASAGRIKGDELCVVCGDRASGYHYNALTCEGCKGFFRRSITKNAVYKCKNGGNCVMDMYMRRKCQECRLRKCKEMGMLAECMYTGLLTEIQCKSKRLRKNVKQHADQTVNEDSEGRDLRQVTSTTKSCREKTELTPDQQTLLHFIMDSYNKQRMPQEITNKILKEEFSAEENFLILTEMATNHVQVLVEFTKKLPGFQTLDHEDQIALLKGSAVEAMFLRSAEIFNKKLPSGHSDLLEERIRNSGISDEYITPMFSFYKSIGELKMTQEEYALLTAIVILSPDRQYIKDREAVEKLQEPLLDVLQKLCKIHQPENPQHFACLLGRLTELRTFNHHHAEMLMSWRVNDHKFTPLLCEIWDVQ
Sequence of Peroxisome proliferator-activated receptor gamma (Homo sapiens) (P37231 whole entry, looked up, the tested form may be a part): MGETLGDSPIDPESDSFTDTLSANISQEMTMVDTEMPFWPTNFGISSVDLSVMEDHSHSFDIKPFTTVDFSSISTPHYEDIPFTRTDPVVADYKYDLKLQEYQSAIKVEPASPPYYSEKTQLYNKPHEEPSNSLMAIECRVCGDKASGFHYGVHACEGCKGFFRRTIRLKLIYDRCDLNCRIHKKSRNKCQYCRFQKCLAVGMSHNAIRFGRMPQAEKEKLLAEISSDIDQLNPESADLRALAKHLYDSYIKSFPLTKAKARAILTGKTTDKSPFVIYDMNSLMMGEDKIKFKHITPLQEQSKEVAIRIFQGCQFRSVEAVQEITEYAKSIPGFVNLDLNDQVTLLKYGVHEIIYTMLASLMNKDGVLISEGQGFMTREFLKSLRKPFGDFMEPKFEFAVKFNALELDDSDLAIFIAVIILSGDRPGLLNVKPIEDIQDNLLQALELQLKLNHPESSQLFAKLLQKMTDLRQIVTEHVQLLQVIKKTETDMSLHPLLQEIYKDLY
Sequence of Retinoic acid receptor RXR-alpha (Homo sapiens) (P19793 whole entry, looked up, the tested form may be a part): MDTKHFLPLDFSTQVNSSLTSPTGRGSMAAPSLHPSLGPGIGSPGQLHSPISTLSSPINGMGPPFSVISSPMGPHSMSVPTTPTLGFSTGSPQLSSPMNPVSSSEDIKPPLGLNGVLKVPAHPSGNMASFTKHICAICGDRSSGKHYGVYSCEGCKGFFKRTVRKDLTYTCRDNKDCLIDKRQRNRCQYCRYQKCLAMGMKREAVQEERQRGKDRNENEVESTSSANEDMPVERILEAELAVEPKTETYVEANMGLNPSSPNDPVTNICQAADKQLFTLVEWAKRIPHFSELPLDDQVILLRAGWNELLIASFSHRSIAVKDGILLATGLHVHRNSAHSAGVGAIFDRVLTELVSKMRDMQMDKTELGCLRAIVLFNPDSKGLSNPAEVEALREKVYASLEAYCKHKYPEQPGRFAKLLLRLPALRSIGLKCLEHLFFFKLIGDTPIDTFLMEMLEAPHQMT

CCOP(=S)(Oc1cnc(C(C)(C)C)nc1)OC(C)C (stereo not drawn)
active: [1] 73.2 µM | [2] 78.8 µM
inactive: [1] | [2] | [3] | [4]

CNC(=O)Oc1cccc2c1OC(C)(C)O2
active: [7] 30.9 µM
inactive: [5] | [1] | [3] | [4] | [6] | [8] | [9]

CCC(CC)Nc1c([N+](=O)[O-])cc(C)c(C)c1[N+](=O)[O-]
active: [5] 71.7 µM | [2] 82.1 µM
inactive: [1] | [2] | [4]

COP(=O)(OC)C(O)C(Cl)(Cl)Cl (stereo not drawn)
active: [5] 25.1 µM
inactive: [1] | [2] | [4]

CCCSP(=O)(OCC)SCCC
inactive: [5] | [1] | [2] | [4] | [6] | [7] | [10] | [8] | [9]

CC(COc1ccc(Oc2ccccc2)cc1)Oc1ccccn1 (stereo not drawn)
inactive: [1] | [2] | [3] | [4] | [6] | [7] | [10]
active: [5] 7.29 µM | [1] 63.2 µM

CCCOCC(=Nc1ccc(Cl)cc1C(F)(F)F)n1ccnc1
inactive: [3] | [4]
active: [5] 11.2 µM | [6] 0.377 µM | [7] 0.147 µM | [8] 0.105 µM | [9] 0.165 µM

Cc1cc(C2CC2)nc(Nc2ccccc2)n1
inactive: [5] | [1] | [2] | [4]

CON=C(C(=O)OC)c1ccccc1CON=C(C)c1cccc(C(F)(F)F)c1
active: [1] 17.4 µM
inactive: [1] | [2] | [4]

CCCCOC(=O)c1ccccc1C(=O)O
inactive: [5] | [1] | [2] | [3] | [4]

CNc1cnn(-c2cccc(C(F)(F)F)c2)c(=O)c1Cl
inactive: [5] | [1] | [2] | [3] | [4] | [6] | [7] | [8] | [9]

Cc1ccn2nc(S(=O)(=O)Nc3c(F)cccc3F)nc2n1
inactive: [5] | [1] | [2] | [4]

CN(C)[C@@H]1C(=O)C(C(N)=O)=C(O)[C@@]2(O)C(=O)C3=C(O)c4c(O)cccc4[C@@](C)(O)[C@H]3[C@H](O)[C@@H]12
active: [1] 50 µM | [2] 23.7 µM
inactive: [1] | [2] | [4]

C#CCC1=C(C)C(OC(=O)C2C(C=C(C)C)C2(C)C)CC1=O (stereo not drawn)
inactive: [1] | [2] | [4] | [6] | [7]
active: [5] 49.8 µM | [1] 66.7 µM | [2] 79.6 µM

C=C(C)[C@H]1Cc2c(ccc3c2O[C@@H]2COc4cc(OC)c(OC)cc4[C@@H]2C3=O)O1
active: [5] 9.92 µM | [1] 16 µM and 12.6 µM | [2] 22.2 µM
inactive: [2] | [4]

CSc1nnc(C(C)(C)C)c(=O)n1N
inactive: [5] | [1] | [2] | [6] | [7] | [8] | [9]

CCCSP(=O)(OCC)Oc1ccc(Br)cc1Cl (stereo not drawn)
inactive: [5] | [1] | [2] | [4] | [6] | [7]
active: [1] 44 µM

CCOP(=O)(NC(C)C)Oc1ccc(SC)c(C)c1 (stereo not drawn)
active: [5] 8.5 µM | [6] 13.9 µM | [10] 50 µM | [9] 17.4 µM
inactive: [1] | [2] | [4] | [8]

CC(Oc1cccc(Cl)c1)C(=O)O (stereo not drawn)
inactive: [5] | [1] | [2] | [4]

COP(=O)(OC)OC(Br)C(Cl)(Cl)Br (stereo not drawn)
inactive: [5] | [2] | [4]

COc1ccc(C(=CC(=O)N2CCOCC2)c2ccc(Cl)cc2)cc1OC
active: [5] 76.3 µM | [8] 35.2 µM
inactive: [1] | [2] | [3] | [4] | [6] | [7] | [10] | [9]

CC1(C(=O)Nc2ccc(O)c(Cl)c2Cl)CCCCC1
active: [6] 7.52 µM | [7] 9.28 µM
inactive: [5] | [1] | [2] | [3] | [4]

COc1cccc(C(=O)NN(C(=O)c2cc(C)cc(C)c2)C(C)(C)C)c1C
active: [5] 27 µM
inactive: [1] | [2] | [4] | [6]

CCOP(=O)(OCC)Oc1cc(C)nc(C(C)C)n1
inactive: [5] | [2] | [4]

CN1COCN(Cc2cnc(Cl)s2)C1=N[N+](=O)[O-]
inactive: [5] | [1] | [2] | [4]

CCCCOC(=O)[C@@H](C)Oc1ccc(Oc2ccc(C#N)cc2F)cc1
inactive: [1] | [2] | [3] | [4]
active: [1] 13.5 µM

CCc1cccc(CC)c1N(COC)C(=O)CCl
active: [2] 0.714 µM
inactive: [5] | [1] | [4]

CCOC(=O)CC(SP(=O)(OC)OC)C(=O)OCC (stereo not drawn)
inactive: [5] | [1] | [2] | [4]

Nc1nc(N)nc(NC2CC2)n1
inactive: [5] | [1] | [2] | [6] | [7] | [8] | [9]

C[Si](Cn1cncn1)(c1ccc(F)cc1)c1ccc(F)cc1
inactive: [5] | [1] | [2] | [3] | [4] | [6] | [7]

CC(C)N(C(=O)SCC(Cl)=C(Cl)Cl)C(C)C
inactive: [2]
active: [5] 80.5 µM | [1] 74.3 µM and 85 µM | [2] 77.9 µM

CCOP(=S)(OCC)OC(Cl)C(Cl)(Cl)Cl (stereo not drawn)
active: [1] 80.9 µM
inactive: [1] | [2] | [4]

CCCCSP(=O)(SCCCC)SCCCC
inactive: [5] | [1] | [2] | [4]
active: [1] 68.9 µM

CSC1=N[C@@](C)(c2ccccc2)C(=O)N1Nc1ccccc1
inactive: [1] | [2] | [4]
active: [5] 50 µM

CCOP(=O)(SC(C)CC)N1CCSC1=O (stereo not drawn)
inactive: [1] | [2] | [3] | [4]
